Measurements published in PubChem BioAssay (NCATS).
Records with an inconclusive call do not appear. The source made the active and inactive calls. Calls follow the shape of the dose curve; as a rule, active = well fitted curve in the direction sought with a large enough effect; inconclusive = small, poorly fitted or top-dose-only effect, or another doubt; inactive = no such curve, though single readings can be large; an effect the other way counts as inactive or inconclusive.

Assays:
ATS189 = experiment: qHTS profiling for inhibitors of Plasmodium falciparum proliferation (AID 504749); also: nearly all actives have a fitted effect of over 60% in size; also: potency is read from the fitted curve at half-maximal effect; details: P. falciparum in erythrocytes, SYBR Green DNA, 72 h; series mostly up to 12.8 µM
Procedure, shortened: (§1)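 Fluorescence of SYBR Green-bound parasite DNA, read at 485/535 nm, served as the growth measure. Infected erythrocytes were cultured with compound 72 h; artemisinin (0.29 uM) and DMSO wells defined the normalization range.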

ATS95 = experiment: as above; details: P. falciparum in erythrocytes, SYBR Green DNA, 72 h; series mostly up to 12.8 µM
Procedure, shortened: as §1

CP194 = experiment: as above; details: P. falciparum in erythrocytes, SYBR Green DNA, 72 h; series mostly up to 12.8 µM
Procedure, shortened: as §1

CP201 = experiment: as above; details: P. falciparum in erythrocytes, SYBR Green DNA, 72 h; series mostly up to 12.8 µM
Procedure, shortened: as §1

CP237 = experiment: as above; details: P. falciparum in erythrocytes, SYBR Green DNA, 72 h; series mostly up to 12.8 µM
Procedure, shortened: as §1

CP250 = experiment: as above; details: P. falciparum in erythrocytes, SYBR Green DNA, 72 h; series mostly up to 12.8 µM
Procedure, shortened: as §1

CP260 = experiment: as above; details: P. falciparum in erythrocytes, SYBR Green DNA, 72 h; series mostly up to 12.8 µM
Procedure, shortened: as §1

CP266 = experiment: as above; details: P. falciparum in erythrocytes, SYBR Green DNA, 72 h; series mostly up to 12.8 µM
Procedure, shortened: as §1

CP286 = experiment: as above; details: P. falciparum in erythrocytes, SYBR Green DNA, 72 h; series mostly up to 12.8 µM
Procedure, shortened: as §1

CP315 = experiment: as above; details: P. falciparum in erythrocytes, SYBR Green DNA, 72 h; series mostly up to 12.8 µM
Procedure, shortened: as §1

DIV17 = experiment: as above; details: P. falciparum in erythrocytes, SYBR Green DNA, 72 h; series mostly up to 12.8 µM
Procedure, shortened: as §1

GB4 = experiment: as above; details: P. falciparum in erythrocytes, SYBR Green DNA, 72 h; series mostly up to 12.8 µM
Procedure, shortened: as §1

HB3 = experiment: as above; details: P. falciparum in erythrocytes, SYBR Green DNA, 72 h; series mostly up to 12.8 µM
Procedure, shortened: as §1

P93_24 = experiment: as above; details: P. falciparum in erythrocytes, SYBR Green DNA, 72 h; series mostly up to 12.8 µM
Procedure, shortened: as §1

P94_40 = experiment: as above; details: P. falciparum in erythrocytes, SYBR Green DNA, 72 h; series mostly up to 12.8 µM
Procedure, shortened: as §1

PAD = experiment: as above; details: P. falciparum in erythrocytes, SYBR Green DNA, 72 h; series mostly up to 12.8 µM
Procedure, shortened: as §1

TAB109 = experiment: as above; details: P. falciparum in erythrocytes, SYBR Green DNA, 72 h; series mostly up to 12.8 µM
Procedure, shortened: as §1

TAB165 = experiment: as above; details: P. falciparum in erythrocytes, SYBR Green DNA, 72 h; series mostly up to 12.8 µM
Procedure, shortened: as §1

[1] = S16 Schwann cell viability assay (CellTiter-Glo assay) (AID 624031);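 also: native untransfected S16 rat Schwann cells; nearly all actives have a fitted effect of over 70% in size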
Procedure, shortened: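 Counter-screen for cytotoxicity: parental S16 rat Schwann cells lacking the PMP22 reporters, treated 24 h with compound, viability from cellular ATP by CellTiter-Glo luminescence, normalized to DMSO (0%) and no-cell wells.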

Measured: Potency

CN1CC(=O)N=C1N
not listed: [1]
inactive: all other assays above

CCC(C)C(=O)OC1CC(O)C=C2C=CC(C)C(CCC(O)CC(O)CC(=O)O)C21 (centres undefined)
not listed: ATS189
inactive: all other assays above

CC(=O)O[C@@]1(C(C)=O)CCC2C3CC(C)C4=CC(=O)CC[C@@]4(C)C3CC[C@]21C (some centres undefined)
active: P94_40 12.6 µM
inactive: CP194 | CP201 | CP237 | CP266 | CP286 | CP315 | DIV17 | GB4

C=Cc1c(C)/c2[n-]/c1=C\c1[n-]c(c(CC)c1C)/C=c1\[n-]c3c(c1C)C(=O)C(C(=O)[O-])C=3c1[n-]c(c(C)c1CCC(=O)[O-])\C=2.[Cu].[Na+].[Na+] (centres undefined)
inactive: [1] | CP201 | CP266 | CP286

C[C@@]12CCC(=O)C=C1C=CC1C2CC[C@]2(C)C1CC[C@@]21CCC(=O)O1 (some centres undefined)
not listed: ATS189 | CP250 | TAB109 | TAB165
inactive: all other assays above
